High-throughput results deposited in PubChem BioAssay by several laboratories.
Only some compounds are listed: those with a hit (about 5.4% of all), similar ones and a draw of the others.
AHR activator – activates the human aryl hydrocarbon receptor; hit rate 2.5% among 320,000; activation, % at 5 µM; P35869; AHR-responsive luciferase reporter cells, luminescence; in the data active = activation above about 47%
HSF-1 act – increases HSF-1 driven luciferase reporter signal | hit rate 1.7% among 300,000 | NIH3T3-HGL HSF-1 luciferase reporter, MG132, 8 h; 100% = twice DMSO control signal | activation, % at 9 µM;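 active = mean replicate activation of at least 50% with a set share of replicates each reaching 50%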
DAX1 inh – inhibitors of human orphan nuclear receptor DAX1 (NR0B1); P51843; HEK293 Gal4-DAX1 luciferase reporter, luminescence; AID 504766; inhibition, % at 6.75 µM; hit rate 0.99% among 340,000;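 active = inhibition above the mean over all tested compounds plus 3 SD, cut at about 4.2% in these data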;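 also: inhibition shows as a rise in luminescence from relieved DAX1 repression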
GAA850 FXN act – increases GAA850 frataxin promoter reporter activity. HEK293 lucGAA850 FXN promoter luciferase reporter, 24 h; percent of 10 µM SAHA response. activation, % at 6 µM. hit rate 0.56% among 360,000. AID 540364;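 active = activation above the average of all compounds screened plus 3 SD, cutoff fixed separately per campaign, cut at about 7.5% in these data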
HSF1 inh – HSF1 inhibition | AID 2098 | NIH3T3-HGL HSE-luciferase, MG132-induced, luminescence 8 h; stronger effect = lower value | activity change, negative = inhibition, % at 7.5 µM (by protocol) | hit rate 0.77% among 300,000;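 active = more than half of replicate wells show activity change below -50%, luminescence cut by over half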;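 also: luciferase reports HSF-1 transcriptional activity via heat shock element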
AHR act cf – confirmation of human aryl hydrocarbon receptor activators | shares compounds with AHR activator | human cells, AHR-responsive luciferase reporter, luminescence | activation, % at 9 µM | hit rate 87% among 2,300 | AID 2845; in the data active = activation above about 49%;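 also: HepG2 hepatoma cells carrying a DRE-driven firefly luciferase reporter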
PXR counter – PXR activation, counter-screen for AHR activators | cell-based PXR reporter, luciferase luminescence | shares compounds with AHR activator | hit rate 88% among 2,300 | activation, % at 11.6 µM | AID 434939; in the data active = activation above about 11%;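 also: human hepatoma DPX-2 cells expressing full-length human PXR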
Target sequence (O75469 whole entry, looked up): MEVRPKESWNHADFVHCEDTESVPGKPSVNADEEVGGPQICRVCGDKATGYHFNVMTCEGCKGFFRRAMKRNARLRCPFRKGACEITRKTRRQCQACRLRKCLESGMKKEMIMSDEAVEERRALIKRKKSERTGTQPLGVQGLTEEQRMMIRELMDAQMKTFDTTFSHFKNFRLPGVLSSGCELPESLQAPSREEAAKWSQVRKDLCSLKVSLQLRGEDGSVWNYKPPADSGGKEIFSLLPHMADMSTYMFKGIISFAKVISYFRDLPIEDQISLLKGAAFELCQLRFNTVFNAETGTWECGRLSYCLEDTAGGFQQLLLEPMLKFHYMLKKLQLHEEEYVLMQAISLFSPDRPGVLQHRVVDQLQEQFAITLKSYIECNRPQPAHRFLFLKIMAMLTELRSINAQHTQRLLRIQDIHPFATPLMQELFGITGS
Large screens that a line does not name were inactive (follow-up assays come after a bar, where shown).

Cc1cc(=O)[nH]c(-c2ccc(C(F)(F)F)cc2)n1	AHR activator 87 | AHR act cf 114 | PXR counter 11
CC(=O)c1cccc(NC(=S)N2CCc3ccccc32)c1	AHR activator 86 | AHR act cf 107 | PXR counter 60
CC1CCN(S(=O)(=O)c2ccc3nc(-c4ccccn4)cc(C(=O)NCCN(C)Cc4ccccc4)c3c2)CC1	none (no result: AHR activator)
CCOc1ncccc1C(=O)Nc1nnc(C2CC2)s1	AHR activator 104 | AHR act cf 95 | PXR counter 36
C=CCn1c(NC(=O)c2ccccc2)nc2ccccc21	AHR activator 87 | AHR act cf 126 | PXR counter 33
CCc1nnc(NC(=O)C(c2ccccc2)c2ccccc2)s1	none
CC1(C)C(=O)N(c2ccccc2)C1c1ccccc1O (stereo unspecified)	none
Cn1c(SCC(=O)NCc2ccc(F)cc2)nc2c([nH]c3ccccc32)c1=O	AHR activator 126 (no result: DAX1 inh, GAA850 FXN act) | AHR act cf 97 | PXR counter 90
O=C(CCNS(=O)(=O)c1ccccc1)NNC(=O)C1COc2ccccc2O1 (stereo unspecified)	none
CCC1CCCN1Cn1cnc2c([nH]c3ccc(OC)cc32)c1=O (stereo unspecified)	none
O=C(Nc1ccccc1)c1cc2ccccc2o1	AHR activator 93 | AHR act cf 68 | PXR counter 21
Cc1cnc(NC(=O)CCCc2nc3ccccc3s2)s1	AHR activator 271 | AHR act cf inactive | PXR counter 134
CC(=O)N1CCc2cc(S(=O)(=O)CCC(=O)Nc3ccccc3F)ccc21	none
COc1cccc2[nH]c3c(N4CCCC(C)C4)ncnc3c12 (stereo unspecified)	AHR activator 81 | AHR act cf 97 | PXR counter 69
Cc1ccc(/C=N/Nc2nc3ccccc3[nH]2)s1	AHR activator 109, HSF-1 act 452 | AHR act cf 143 | PXR counter 30
Cc1cc2n(n1)SC(Nc1ccc(F)c(Cl)c1)N2 (stereo unspecified)	AHR activator 89 | AHR act cf 106 | PXR counter 52
CCC1Oc2ccc(C)cc2N(CC(=O)NCCN2CCOCC2)C1=O (stereo unspecified)	none
CCOc1ccc(C(=O)COC(=O)CNC(=O)C2CCCCC2)cc1	none (no result: HSF-1 act, HSF1 inh)
Cc1ccc(S(=O)(=O)N2CCOCC2)cc1-c1n[nH]c(=S)n1-c1ccccc1	none (no result: HSF-1 act, HSF1 inh)
CCOC(=O)c1c(NC(=O)C(C)N2CCN(S(=O)(=O)c3cccs3)CC2)sc2c1CCC(C)C2 (stereo unspecified)	none
O=C(/C=C/c1c(F)cccc1Cl)Nc1ccc(S(=O)(=O)Nc2ncccn2)cc1	none
c1coc(C2Nc3ccccc3-c3nc4ccccc4n32)c1 (stereo unspecified)	AHR activator 129 | AHR act cf 49 | PXR counter 71
O=C(Nc1nc(-c2cccs2)cs1)c1ccc(Cl)cc1	AHR activator 129 | AHR act cf 123 | PXR counter 36
CNC(=O)c1[nH]cnc1C(=O)Nc1cccc(C)c1	AHR activator 101 (no result: HSF-1 act, HSF1 inh) | AHR act cf 133 | PXR counter 24
CC1(C)CC(=O)C2=C(C1)N1C(=C(C#N)C2c2ccc(Cl)cc2)N=C(N)c2ccccc21 (stereo unspecified)	AHR activator 97, HSF-1 act 76 | AHR act cf inactive | PXR counter 159
C=CCn1c(=N)n(CC(=O)c2ccc(Br)cc2)c2ccccc21	AHR activator 86 | AHR act cf 96 | PXR counter 31
O=C(CN(c1ccccc1)S(=O)(=O)c1ccccc1[N+](=O)[O-])Nc1cccnc1	none
C[C@H](O)[C@@H]1CN2CCc3c([nH]c4ccc(-c5ccc6c(c5)OCO6)cc34)[C@@H]2C[C@@H]1N(C)C(=O)NC1CCCCC1	none (no result: AHR activator, HSF-1 act, HSF1 inh)
O=C(N/N=C/c1ccc2cccc(OCc3ccccc3)c2n1)c1ccc(Cl)cc1	AHR activator 99 | AHR act cf 70 | PXR counter 13
N#Cc1ccccc1NC(=O)c1ccccc1OCC(=O)NCc1ccco1	AHR activator 117 | AHR act cf 109 | PXR counter 47
O=C(Nc1ccccc1N1CCCC1)c1ccc([N+](=O)[O-])cc1Cl	AHR activator 91 | AHR act cf 87 | PXR counter 212
CCOc1ccc(NC(=O)CN2C(=O)COc3ccccc32)cc1	none
Nc1nnc(-c2ccco2)s1	none
CC(Cl)=CCn1c(NCCc2ccccc2)nc2c1c(=O)n(C)c(=O)n2C	none (no result: AHR activator, HSF-1 act, DAX1 inh, HSF1 inh)
COc1cccc(-n2c(SCC(=O)NCC3CCCO3)nc3c([nH]c4ccccc43)c2=O)c1 (stereo unspecified)	AHR activator 88 | AHR act cf 128 | PXR counter 89
CN(C)C=Nc1ccc2nn(-c3ccccc3)nc2c1	AHR activator 109 | AHR act cf 117 | PXR counter 17
COc1ccc(-n2c(SCCC#N)nnc2-c2cc(Cl)ccc2OC)cc1Cl	none
O=c1[nH]c(Sc2ccc([N+](=O)[O-])cc2[N+](=O)[O-])nc2ccccc12	AHR activator 88 | AHR act cf inactive | PXR counter 26
O=C(COC(=O)CC1CCCC1)Nc1ccc(Cl)cn1	none (no result: HSF-1 act, HSF1 inh)
COc1ccc(C2=NN(C(C#N)c3ccc(OC)c(OC)c3)C(c3ccccc3)C2)cc1 (stereo unspecified)	AHR activator 107, HSF-1 act 90 | AHR act cf 74 | PXR counter 21
O=C(CN1C2=NCCN2c2ccccc21)c1ccc(Br)s1	AHR activator 94 | AHR act cf 81 | PXR counter 14
CCCCNc1c(-c2ccc(OC)c(SC3CCCCC3)c2)nc2cnccn12	AHR activator 94 | AHR act cf 58 | PXR counter 169
Cc1cccn2c(=O)c3cc(S(=O)(=O)c4ccccc4)c(=N)n(Cc4ccco4)c3nc12	none
N#C/C(=C\c1ccc(F)cc1F)S(=O)(=O)c1ccccn1	none
CC(=O)c1c(C)nc(-c2ccc(Cl)cc2)nc1N	AHR activator 92 | AHR act cf 130 | PXR counter 33
COC(=O)c1cc2occc2n1Cc1nc(-c2ccc(Cl)cc2)oc1C	none
CCOC(=O)C1=C(CS(=O)(=O)c2ccccc2)NC(=O)NC1c1cc(OC)c(O)c(OC)c1 (stereo unspecified)	none
O=C(Nc1nc2ccc(Cl)cc2s1)C1CC1	AHR activator 114 | AHR act cf 77 | PXR counter 19
O=c1nc2sc3ccccc3n2c(=O)n1-c1cccc(Cl)c1	AHR activator 81 | AHR act cf 115 | PXR counter 33
Clc1ccc(/C(Cc2nc3ccccc3[nH]2)=N\Nc2ccccc2)cc1	AHR activator 91 | AHR act cf inactive | PXR counter 49
COc1ccc(CN2C(=NC(=O)C3CCCO3)SC3CS(=O)(=O)CC32)cc1 (stereo unspecified)	none
O=c1c2ccccc2cnn1-c1ccc(Cl)cc1	AHR activator 133 | AHR act cf 117 | PXR counter 47
COc1ccc(Nc2nc3ccccc3n3nnnc23)cc1	AHR activator 99 | AHR act cf 103 | PXR counter 29
CC(=O)N(c1ccc(Cl)cc1)c1nc(C)cc(C)c1C#N	AHR activator 102 | AHR act cf 112 | PXR counter 110
